Source: PubChem BioAssay (EPA / NIEHS)
Where “and” joins values, the source holds several entries; their conditions need not be identical. Equal entries are not always repeated. More than one record can exist for a structure, and the calls need not agree. Calls of active or inactive are those of the source. The calls were made as follows: active = hit-call score of the fitted dose curve at least 0.9, where 1 is the maximum; inactive = score below 0.9.

What was measured:
[1] = BSK_hDFCGF_Proliferation: Cell Proliferation Assessment in the BioMAP Diversity Plus: hDFCGF Assay (AID 2283059); settings: primary human foreskin fibroblasts;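 also: curves fitted for both rise and fall of signal versus DMSO baseline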
Method in brief: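 This proliferation readout used SRB total-protein staining of human foreskin fibroblasts […], normalized to DMSO with bidirectional curve fitting.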

[2] = read-out: Macrophage colony-stimulating factor (MCSF), CSF1 (gene 1435); assay: BSK_hDFCGF_MCSF: BioMAP Diversity Plus: hDFCGF Assay for Macrophage colony-stimulating factor (MCSF) Biomarker Activity (AID 2283060); settings: primary human foreskin fibroblasts; actives raise or lower the signal
Method in brief: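 fibroblasts (human foreskin, primary), 24 h post-dose; M-CSF by ELISA; bidirectional fit, DMSO = baseline.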

[3] = BSK_hDFCGF_SRB: Viability Assessment in the BioMAP Diversity Plus: hDFCGF Assay (AID 2283061); settings: primary human foreskin fibroblasts;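 also: cells exposed to compound for 24 h before the read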
Method in brief: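 SRB-based viability read on primary human skin fibroblasts at 24 h: TCA fixation, 0.1% dye, 560 nm. Gain or loss of signal is fitted against the DMSO negative control.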

[4] = read-out: TIMP metallopeptidase inhibitor 1 (TIMP1), TIMP1 (gene 7076); assay: BSK_hDFCGF_TIMP1: BioMAP Diversity Plus: hDFCGF Assay for TIMP metallopeptidase inhibitor 1 (TIMP1) Biomarker Activity (AID 2283062); settings: primary human foreskin fibroblasts; actives raise or lower the signal
Method in brief: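 Bidirectional curve fitting against DMSO baseline yielded this endpoint, based on ELISA detection of TIMP-1 in primary human foreskin fibroblasts exposed to compound for 24 h.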

[5] = read-out: Monokine induced gamma interferon (MIG), CXCL9 (gene 4283); assay: BSK_hDFCGF_MIG: BioMAP Diversity Plus: hDFCGF Assay for Monokine induced gamma interferon (MIG) Biomarker Activity (AID 2283063); settings: primary human foreskin fibroblasts; actives raise or lower the signal
Method in brief: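 Endpoint derived by bidirectional fitting relative to DMSO; MIG quantified via ELISA in primary human foreskin fibroblasts harvested 24 h after dosing.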

[6] = read-out: Matrix Metallopeptidase 1 (MMP1), MMP1 (gene 4312); assay: BSK_hDFCGF_MMP1: BioMAP Diversity Plus: hDFCGF Assay for Matrix Metallopeptidase 1 (MMP1) Biomarker Activity (AID 2283064); settings: primary human foreskin fibroblasts; actives raise or lower the signal
Method in brief: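 MMP1 levels quantified by ELISA 24 h after dosing human dermal fibroblast cultures, with parallel SRB total-protein staining for overt cytotoxicity. Data fitted in both directions against DMSO baseline.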

[7] = read-out: Vascular cell adhesion molecule 1 (VCAM1), VCAM1 (gene 7412); assay: BSK_hDFCGF_VCAM1: BioMAP Diversity Plus: hDFCGF Assay for Vascular cell adhesion molecule 1 (VCAM1) Biomarker Activity (AID 2283065); settings: primary human foreskin fibroblasts; actives raise or lower the signal;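 as to AC50: VCAM-1 protein level quantified by ELISA after 24 h chemical exposure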
Method in brief: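 Measured after 24 h chemical treatment of primary human skin fibroblasts, VCAM-1 was detected by ELISA and concentration-response analysed in both directions versus DMSO vehicle.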

[8] = read-out: Plasminogen activator inhibitor-1 (PAI1), SERPINE1 (gene 5054); assay: BSK_hDFCGF_PAI1: BioMAP Diversity Plus: hDFCGF Assay for Plasminogen activator inhibitor-1 (PAI1) Biomarker Activity (AID 2283066); settings: primary human foreskin fibroblasts; actives raise or lower the signal
Method in brief: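 Fibroblasts from human foreskin were treated with test chemical. After 24 h, PAI-1 was measured by ELISA. Activity was fitted in both directions relative to DMSO.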

[9] = read-out: Intercellular Adhesion Molecule 1 (ICAM1), ICAM1 (gene 3383); assay: BSK_KF3CT_ICAM1: BioMAP Diversity Plus: KF3CT Assay for Intercellular Adhesion Molecule 1 (ICAM1) Biomarker Activity (AID 2283067); settings: primary human keratinocytes with fibroblasts; actives raise or lower the signal
Method in brief: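 Bidirectional curve fitting against a DMSO baseline was applied to ICAM-1 ELISA signal from primary human skin co-cultures harvested 24 h after treatment, with SRB staining of parallel wells for overt cytotoxicity.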

[10] = read-out: Interferon-gamma inducible Protein 10 (IP10), CXCL10 (gene 3627); assay: BSK_KF3CT_IP10: BioMAP Diversity Plus: KF3CT Assay for Interferon-gamma inducible Protein 10 (IP10) Biomarker Activity (AID 2283068); settings: primary human keratinocytes with fibroblasts; actives raise or lower the signal
Method in brief: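 Signal is secreted/surface IP-10 by ELISA in a human primary skin co-culture of keratinocytes and foreskin fibroblasts, taken 24 h post-dosing; DMSO served as negative control.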

Measured: AC50

Cc1ccc([N+](=O)[O-])cc1C
inactive: all assays above

c1ccc(OP(Oc2ccccc2)Oc2ccccc2)cc1
not listed: [2]
inactive: all other assays above

CCOP(=S)(OCC)SCn1nnc2ccccc2c1=O
active: [2] 20 µM
inactive: all other assays above

OCC(F)(F)OC(F)(F)C(F)(F)OC(F)(F)CO
inactive: all assays above

CC(Cl)(Cl)C(=O)O
active: [1] 0.148 µM
inactive: all other assays above

O=C(O)C(Cl)Cl
inactive: all assays above

CCNc1nc(Cl)nc(NC(C)(C)C)n1
inactive: all assays above

O=C(O)C=CC(F)(C(F)(F)F)C(F)(F)F
not listed: [2]
inactive: all other assays above

Cc1ccc(O)cc1C
not listed: [2]
inactive: all other assays above

OCC(F)(F)OC(F)(F)C(F)(F)OC(F)(F)C(F)(F)OC(F)(F)CO
active: [1] 4.15 µM and 36.9 µM | [3] 5.95 µM | [5] 16.8 µM and 23.2 µM | [6] 10.5 µM and 8.39 µM | [7] 13.4 µM and 8.26 µM
inactive: [3] | [4] | [8] | [9] | [10]

CCN(CC)c1ccccc1
inactive: all assays above

c1nc[nH]n1
inactive: all assays above

ClC(Cl)(Cl)c1ccccc1
inactive: all assays above

O=c1ssc(Cl)c1Cl
active: [1] 0.577 µM | [2] 3.29 µM | [3] 2.71 µM | [4] 2.65 µM | [5] 5.86 µM | [6] 4.13 µM | [7] 4 µM | [8] 4.05 µM | [9] 5.46 µM | [10] 7.06 µM

CCOC(=O)c1ccccc1C(=O)OCC
inactive: all assays above

O=C(O)C1C(C(=O)O)C2(Cl)C(Cl)=C(Cl)C1(Cl)C2(Cl)Cl (centres undefined)
not listed: [2]
inactive: all other assays above

c1ccc2c(c1)sc1ccccc12
not listed: [2]
inactive: all other assays above

O=S(=O)(F)C(F)(F)C(F)(F)C(F)(F)C(F)(F)C(F)(F)C(F)(F)C(F)(F)C(F)(F)F
not listed: [2]
inactive: all other assays above

Nc1ccc(Cl)cc1
active: [1] 7.71 µM
not listed: [2]
inactive: all other assays above

O=C(O)C(F)(OC(F)(F)C(F)(F)C(F)(F)F)C(F)(F)F (centres undefined)
not listed: [2]
inactive: all other assays above

O=P(Oc1ccccc1)(Oc1ccccc1)Oc1ccccc1
active: [1] 14.2 µM | [8] 20 µM
not listed: [2]
inactive: all other assays above

CCCCOCCOP(=O)(OCCOCCCC)OCCOCCCC
not listed: [2]
inactive: all other assays above

O=S1(=O)OCC2C(CO1)C1(Cl)C(Cl)=C(Cl)C2(Cl)C1(Cl)Cl (centres undefined)
not listed: [2]
inactive: all other assays above

O=C(O)C(F)(F)OC(F)(F)C(F)(F)OC(F)(F)F
not listed: [2]
inactive: all other assays above

Nc1cc2c3c(c1)C(c1ccccc1)=N[C@@H](NC(=O)c1cccnc1)C(=O)N3CC2
active: [8] 0.523 µM
not listed: [2]
inactive: all other assays above

CCCCN(CCCC)SN(C)C(=O)Oc1cccc2c1OC(C)(C)C2
inactive: [9] | [10]
active: [1] 6.34 µM | [3] 9.64 µM | [4] 12.4 µM | [5] 13.2 µM | [6] 12.4 µM | [7] 5.54 µM | [8] 8.57 µM

COCCOCCO
not listed: [2]
inactive: all other assays above

O=[N+]([O-])c1ccccc1
not listed: [2]
inactive: all other assays above

Nc1ccc([N+](=O)[O-])cc1Cl
not listed: [2]
inactive: all other assays above

ClC(Cl)=C(c1ccc(Cl)cc1)c1ccccc1Cl
active: [1] 0.742 µM | [3] 3.51 µM | [4] 3.94 µM | [5] 4.45 µM | [6] 3.83 µM | [7] 2.68 µM | [8] 4.24 µM | [9] 5.72 µM | [10] 3.5 µM

CCCCC(CC)COC(=O)c1c(Br)c(Br)c(Br)c(Br)c1C(=O)OCC(CC)CCCC (centres undefined)
not listed: [2]
inactive: all other assays above

CC(C)(C)c1ccc(O)cc1
not listed: [2]
inactive: all other assays above

N#Cc1cc([N+](=O)[O-])ccc1N
not listed: [2]
inactive: all other assays above

[N-]=[N+]=[N-]
not listed: [2]
inactive: all other assays above

Cc1ccc2c(c1N)C(=O)c1ccccc1C2=O
not listed: [2]
inactive: all other assays above

OCC1CO1 (centres undefined)
not listed: [2]
inactive: all other assays above

NC(=O)C(F)(F)C(F)(F)F
not listed: [2]
inactive: all other assays above

CCOP(=S)(S)OCC
active: [1] 12.6 µM
not listed: [2]
inactive: all other assays above

CC(C)(C)OOC(C)(C)C
not listed: [2]
inactive: all other assays above

CC(Cc1ccc(OCC(=O)O)cc1)NCC(O)c1csc(C(F)(F)F)n1 (centres undefined)
not listed: [2]
inactive: all other assays above

CCCCN(CCCC)N=O
not listed: [2]
inactive: all other assays above

CCCCC(CC)COP(=O)(Oc1ccccc1)Oc1ccccc1 (centres undefined)
inactive: [9] | [10]
active: [1] 6.04 µM | [3] 4.47 µM | [4] 5.46 µM | [5] 11 µM | [6] 6.33 µM | [7] 1.69 µM | [8] 6.48 µM

FC(F)(F)C(F)(C(F)(F)F)C(F)(F)C(F)(F)CC1CO1 (centres undefined)
not listed: [2]
inactive: all other assays above
